# WRN helicase inh = inhibitors of human WRN helicase; Potency, µM (highest dose often 114 µM), for the others: top-dose activity change, negative = inhibition, hits mostly inhibitors; 0.46% of 360,000 active; WRN helicase unwinding, fluorescent forked duplex, kinetic; further: potency means the concentration at half of the fitted maximal effect; nearly all actives have a fitted effect of over 55% in size
#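 Kinetic red-fluorescence monitoring (525/598 nm) tracks WRN helicase activity after 100 nM fluorophore-quencher forked duplex and 2 mM ATP are added to 20 nM enzyme pretreated 15 min at room temperature with compound.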
# FEN1 inh = human FEN1 inhibition; Recombinant FEN1 flap cleavage, fluorescence, 15 min; Potency, µM (titrated, usually from 114 µM), without a hit: top-dose activity change, negative = inhibition, usual class: inhibitors; P39748; 0.35% of 390,000 active; further: potency means the concentration at half of the fitted maximal effect; nearly all actives have a fitted effect of over 65% in size
#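 Compounds are tested as a concentration series against 10 nM FEN1; after a 15 min room-temperature preincubation, 50 nM substrate starts cleavage, with plate reads at 0 and 15 min. Normalized responses are fitted by a Hill equation.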
# BLM inh = blocks DNA unwinding by human BLM helicase. P54132. recombinant BLM DNA unwinding, fluorescence dequenching. Potency, µM (top dose mostly 56.1 µM), inactives show at the highest dose activity change, negative = inhibition, actives largely listed as inhibitors. 0.2% of 350,000 active. AID 2528;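 further: potency means the concentration at half of the fitted maximal effect; plate controls were vehicle for no effect and no enzyme for full effect; nearly all actives have a fitted effect of over 35% in size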
# Target sequence (P54132 whole entry, looked up): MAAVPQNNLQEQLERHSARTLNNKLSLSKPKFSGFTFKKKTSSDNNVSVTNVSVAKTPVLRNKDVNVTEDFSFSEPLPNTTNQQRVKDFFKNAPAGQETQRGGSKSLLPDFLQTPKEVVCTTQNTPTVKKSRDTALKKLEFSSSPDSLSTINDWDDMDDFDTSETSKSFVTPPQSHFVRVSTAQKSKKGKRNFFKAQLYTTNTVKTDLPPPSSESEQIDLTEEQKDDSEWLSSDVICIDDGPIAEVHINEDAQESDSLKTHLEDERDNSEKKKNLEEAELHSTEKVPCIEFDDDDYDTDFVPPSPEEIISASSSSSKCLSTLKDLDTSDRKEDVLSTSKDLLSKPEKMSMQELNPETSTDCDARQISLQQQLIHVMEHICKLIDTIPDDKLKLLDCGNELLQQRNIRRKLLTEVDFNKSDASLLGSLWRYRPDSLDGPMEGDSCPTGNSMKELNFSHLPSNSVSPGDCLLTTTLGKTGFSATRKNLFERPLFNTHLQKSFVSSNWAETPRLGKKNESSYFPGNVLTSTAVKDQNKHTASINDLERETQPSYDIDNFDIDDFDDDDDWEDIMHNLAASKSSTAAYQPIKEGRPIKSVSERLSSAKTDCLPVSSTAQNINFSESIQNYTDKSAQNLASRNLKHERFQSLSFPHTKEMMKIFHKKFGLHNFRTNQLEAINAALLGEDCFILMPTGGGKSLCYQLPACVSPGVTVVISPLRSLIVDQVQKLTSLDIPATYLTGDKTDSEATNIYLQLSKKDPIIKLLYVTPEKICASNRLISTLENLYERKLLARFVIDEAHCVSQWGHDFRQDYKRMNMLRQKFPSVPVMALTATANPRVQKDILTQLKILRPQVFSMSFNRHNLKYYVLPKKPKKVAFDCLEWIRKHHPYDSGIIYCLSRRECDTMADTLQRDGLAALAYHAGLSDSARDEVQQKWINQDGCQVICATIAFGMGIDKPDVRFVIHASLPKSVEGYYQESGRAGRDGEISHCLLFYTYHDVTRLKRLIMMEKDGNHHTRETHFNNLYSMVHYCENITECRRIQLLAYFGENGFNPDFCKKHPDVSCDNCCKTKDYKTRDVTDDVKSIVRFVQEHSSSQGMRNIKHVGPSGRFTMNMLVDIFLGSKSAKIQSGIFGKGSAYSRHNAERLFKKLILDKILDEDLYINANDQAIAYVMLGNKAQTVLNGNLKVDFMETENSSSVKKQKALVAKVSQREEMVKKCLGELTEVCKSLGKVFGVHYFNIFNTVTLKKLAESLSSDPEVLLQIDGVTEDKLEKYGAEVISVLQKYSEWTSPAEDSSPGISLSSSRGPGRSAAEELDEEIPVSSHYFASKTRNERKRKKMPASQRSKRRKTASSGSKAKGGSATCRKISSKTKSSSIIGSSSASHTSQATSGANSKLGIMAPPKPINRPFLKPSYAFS
# APEX1 inh = APE1 (human) endonuclease inhibition; P27695; recombinant APE1, TAMRA/BHQ-2 abasic DNA cleavage fluorescence; Potency, µM (highest dose often 65.8 µM), inactives show at the top dose activity change, negative = inhibition, actives largely listed as inhibitors; 0.35% of 350,000 active; AID 2517;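 further: potency means the concentration at half of the fitted maximal effect; plate controls were vehicle for no effect and reference inhibitor for full effect; nearly all actives have a fitted effect of over 55% in size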
#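 Step 1: APE1 (0.75 nM) with compound, 15 min RT. Step 2: add 50 nM fluorophore/quencher THF duplex. Step 3: three fluorescence reads 60 s apart (525/598 nm); read 3 minus read 1 = reaction progress.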
# PI5P4Ka inh = PI5P4K alpha (human) kinase inhibition; P48426; PI5P4Kalpha enzyme, ADP-Glo luminescence, 60 min; hits give low values; max response, %; 1.2% of 330,000 active; active means max response of -50% or lower; inconclusive means between -30% and -50%; inactive means -30% or higher; further: value at the top dose of about 77 µM
#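 Compounds were pin-transferred onto PI5P4Kalpha and substrate in HEPES pH 7.4 buffer with EGTA, CHAPS and 5% DMSO. ATP (5 microM final) started the reaction, which ran 60 minutes at room temperature before ADP-Glo detection.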
# RECQ1 helicase = blocks DNA unwinding by human RECQ1; P46063; RECQ1 DNA unwinding, red fluorescence kinetic read; Potency, µM (doses to about 57.3 µM), without a hit: at the highest dose activity, negative = inhibition, usual class: inhibitors; 0.54% of 240,000 active;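 further: potency means the concentration at half of the fitted maximal effect; plate controls were vehicle for no effect and no enzyme for full effect; nearly all actives have a fitted effect of over 30% in size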
#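 RECQ1T1 50 nM; forked duplex (20 bp + 30-nt ss tails) 200 nM, ATP 2 mM final; pH 8.0, 2 mM MgCl2, 2.5 ug/ml poly(dI-dC); 15 min compound preincubation; discontinuous kinetic read over 2 h at RT.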
# An asterisk follows results filed as active; i = inactive; ? = inconclusive; · = no result given; [ ] = dose if it differs, or a comment. Hits are enriched below; roughly 1.5% of the tested compounds scored in any of these assays. Unless noted, the call rests on the fitted dose curve; in most records, active means well fitted curve in the direction sought with a large enough effect; inconclusive means small, poorly fitted or top-dose-only effect, or another doubt; inactive means no such curve, though single readings can be large; an effect the other way counts as inactive or inconclusive. Unless noted, on the % scale 0 is the no-effect control and ±100 the full control effect.
SMILES,WRN helicase inh,FEN1 inh,BLM inh,APEX1 inh,PI5P4Ka inh,RECQ1 helicase
COc1ccc2[nH]c(=O)c(CN(C3CCCCC3)C(c3nnnn3Cc3ccco3)C(C)C)cc2c1 (configuration not stated),?,-6%,-20%,-1%,-67*,28µM*
CN(C)CCCn1c2c3ccccc3ccc2c2oc(=O)c3ccccc3c21,-5%[11.6 µM],3.2µM*,·,·,0,·
O=c1c(O)c(-c2ccccc2)oc2cccc(O)c12,·,·,5%,-2%,·,-7%
Cc1ccc2nc(N3C(=O)C(O)=C(C(=O)c4ccco4)C3c3ccc(C)o3)sc2c1 (configuration not stated),?,-1%,-11%,9%,-52*,·
CC(C)Cc1nn2c(=O)cc(COC(=O)c3ccc(NC(=O)CCc4ccccc4)cc3)nc2s1,·,1%,-7%,·,·,·
CC1=C(C(=O)OCC(Br)(Br)Br)C(c2cccc([N+](=O)[O-])c2)NC(=O)N1CCCC(=O)O (configuration not stated),1%,9%,·,·,-64*,·
CNC(C)[C@@H]1CC[C@@H](N)[C@@H](O[C@H]2[C@H](O)[C@@H](O[C@H]3OC[C@](C)(O)[C@H](NC)[C@H]3O)[C@H](N)C[C@@H]2N)O1 (some centres not stated),·,·,·,3%[21 µM],·,·
O=C1Nc2cc(C(=O)NCCCN3CCOCC3)ccc2S/C1=C/c1cccc(Cl)c1,5%,12%,-6%,69%,-51*,·
N#CCCCS(=O)(=O)c1nnnn1-c1ccc(F)cc1Br,·,·,4%,3%,·,-1%
CC1CCCN(C(=S)SCC(=O)O)C1 (configuration not stated),-2%,2%,0%,-2%,2,-6%
CC(Cl)C(=O)NN=C(c1ccccc1)c1ccccc1 (configuration not stated),-1%,-11%,-5%,20%,0,i
CCOc1ccc(/C=C/c2nc(C#N)c(N3CCCCC3)o2)cc1,·,12%,-4%,·,·,·
CC(NC(=O)Cn1ccc2cc(S(=O)(=O)N3CCCCCC3)ccc21)c1ccccc1 (configuration not stated),·,2%,-8%,·,·,·
O=C(O)c1ccccc1/C=N/Nc1ccc(S(=O)(=O)N2CCCC2)cc1[N+](=O)[O-],-19%,-4%,-2%,11%,-2,i
Cc1cc(=O)n2nc(N3CCC(C(=O)Nc4ccc(C(C)C)cc4)CC3)sc2n1,·,2%,-4%,·,·,·
Cc1cc(O)c(-c2cc(O)c(C)cc2O)cc1O,1%,?,-4%,-4%,-67*,i
N#CC1=C2SCN(Cc3ccccc3)CN2C(=O)CC1c1ccccc1F (configuration not stated),-3%,?,-1%,-3%,-77*,-10%
CCOc1ccc2nc(SCC(=O)Nc3ccc(S(=O)(=O)N4CCCC4)cc3)c(C)cc2c1,-4%,40µM*,-3%,12%,0,-9%
CCOC(=O)c1ccc(N2CCN(c3cc(C)ccc3C)CC2)c(NC(=O)Nc2ccccc2)c1,·,-1%,-7%,·,·,·
CCc1cc(C(=O)Cc2cnn(-c3ccccc3)c2)c(O)cc1O,-14%,?,-12%,0%,-1,1%
CCn1c(Cl)c(C=O)s/c1=N\S(=O)(=O)c1ccccc1,40µM*,-18%,-8%,5%,-11,-3%
CC(C)(C)C1(O)CCN2CC3c4ccccc4CCc4cccc(c43)C2C1 (configuration not stated),·,·,·,16%,·,·
CCOc1cc(C2NC(=O)c3c(sc4c3CCN(C)C4)N2)ccc1OC(=O)c1ccccc1Cl (configuration not stated),·,89µM*,-2%,·,·,·
CCCCNC(=O)NS(=O)(=O)c1ccc(CO)cc1,·,·,3%,-1%,·,-8%
O=C(O)c1cc(S(=O)(=O)Nc2ccc3oc(=O)sc3c2)ccc1O,28µM*,-23%,3%,?,-60*,i
SMILES,WRN helicase inh,FEN1 inh,BLM inh,APEX1 inh,PI5P4Ka inh,RECQ1 helicase
COC(=O)[C@H](Cc1ccccc1)N(Cc1ccc(C)cc1)S(C)(=O)=O,·,-23%,·,·,·,·
CCCCN(C(=O)CN1CC(C)OC(C)C1)c1c(N)n(CC(C)C)c(=O)[nH]c1=O (configuration not stated),-4%,5%,3%,18%,10,-5%
Cc1ccc(S(=O)(=O)N(CC(O)Cn2c3ccccc3c3ccccc32)c2cccc(C(=O)N(C)C)c2)cc1 (configuration not stated),·,89µM*,-9%,·,·,·
CCNc1nc(NCC)n2c(SCC(=O)Nc3ccc(F)cc3)nnc2n1,?,0%,·,12µM*,-11,·
Cc1ccc(C)c(N2CCN(S(=O)(=O)c3cc(-c4cc(C)no4)ccc3C)CC2)c1,·,-8%,-7%,·,·,·
C/C(N)=C(/C#N)C(=O)CSc1nc2ccccc2c(=O)n1Cc1ccc(F)cc1,-17%[11.6 µM],?,-25%,-9%,-58*,2%
C/C=C\C=C\C(=O)Nc1cccc(C2=NOC3(C2)C[C@H](C(N)=O)N(C(=O)c2ccccc2C(=O)c2ccccc2)C3)c1 (some centres not stated),-1%,-14%,3%,-2%,-52*,i
CCOC(=O)C(=O)Nc1nnc2n1CCS2,·,-18%,0%,·,·,·
Oc1c(CN2CCc3ccccc3C2)cc(Cl)c2cccnc12,3%,40µM*,-1%,9%,-15,5%
O=C1c2ccccc2C(=O)c2[nH]cnc21,2%,-14%,-4%,1%,-11,-7%
Cc1cc(NC(=O)c2sc(Nc3ccc(F)c(Cl)c3)nc2N)no1,-3%,-8%,-5%,-2%,?,11%
CCn1c(CSc2nnc(-c3cccnc3)n2-c2ccccc2C)nc2cc(C(=O)O)ccc21,·,·,-16%,?,·,32µM*
COC(C[C@@H]1O[C@@H]1[C@H](O)[C@H](C)OCc1ccccc1)OC,-8%,4%,0%,-4%,-86*,-7%
COc1ccc(/C=C2\SC(=O)N(CCCC(=O)Nc3ccc(C(=O)O)cc3)C2=O)cc1,3%,·,·,·,-9,·
O=C1NC(=Nc2ccccc2Cl)S/C1=C\c1ccc(C(=O)O)cc1,-8%,-26%,-1%,32%,-65*,·
CCCCCCCCCC[n+]1cccc2cc(Br)ccc21,·,3%,·,·,·,·
CC(NC(=O)OCc1ccccc1)C(=O)Oc1cc2oc(=O)cc(-c3ccccc3)c2cc1Cl (configuration not stated),-34%[57.1 µM],10%,4%,3%,-62*,0%
N#C/C(=C\c1coc2ccc(O)cc2c1=O)C(=O)Nc1nc2ccccc2s1,56µM*,?,-25%,?,-101*,?
